Test results reported in PubChem BioAssay (Tox21).
“And” between values parts separate entries of the source, which are not always exact repeats. Identical values can stand only once. Results filed as inconclusive are left out. Where a call stands in place of a potency, no number is given. Some compounds were tested as several samples or in several runs, with calls that do not always agree. The source made the active and inactive calls. The call rests on the fitted dose curve; in most records, active means well fitted cell-killing curve with a large enough effect in the repeat runs; inconclusive means weak or mixed curves, or effect the other way; inactive means no such curve, though single readings can be large or run the other way.

experiment: qHTS assay for identifying genotoxic compounds that show differential cytotoxicity against isogenic chicken DT40 cell lines with known DNA damage response pathways - Rev3 mutant cell line (AID 743014); conditions: chicken DT40 Rev3-/- viability, CellTiter-Glo, 40 h; series mostly up to 68.4 µM; further: nearly all actives have a fitted effect of over 55% in size
Text: National Center for Advancing Translational Sciences [NCATS]
NIH Chemical Genomics Center [NCGC]
U.S. Environmental Protection Agency [EPA]
National Institutes of Environmental Health Sciences [NIEHS]
National Toxicology Program [NTP]
U.S. Food and Drug Administration [FDA]
DNA repair pathways play a critical role in cellular homeostasis by repairing DNA damage induced by endogenous processes and xenobiotics. Isogenic chicken DT40 cell lines deficient in different DNA repair pathways can be used to identify genotoxic compounds and aid in characterizing the nature of the DNA damage induced. Two DNA repair-deficient cell lines with disrupted genes, Rad54/Ku70 or Rev3, were used to screen the Tox21 10K compound library. Possible genotoxicity was based on the presence of a significant increase in cytotoxicity in one or more of the DNA repair-deficient cell lines compared to that observed in the parental DNA repair-proficient cell line. CellTiter Glo viability assay (Promega, Madison, WI) was used to measure cell viability in these cells after compound treatment. This assay includes the data from the Rev3 mutant cell line.
Tox21 Assay Protocol Summary:
300 DT40 mutant cells in 5 uL/well were dispensed into white, solid-bottom 1536-well plates using a Multidrop Combi (ThermoFisher Scientific, Waltham, MA) dispenser. After the assay plates were incubated at 37 C/5% CO2 for approximately 0.5 hour, 23 nL of compounds dissolved in DMSO, positive controls or DMSO only was transferred into the assay plate by a pintool work station (Kalypsys, San Diego, CA). The assay plates were incubated at 37 C/5% CO2 for 40 hours. After 5 uL per well of CellTiter-Glo reagent was added into each well of the assay plates, the plates were incubated for 30 min at room temperature and the luminescence intensity of the plates was measured using a ViewLux (PerkinElmer, Shelton, CT) plate reader.
Potency means the concentration at half of the fitted maximal effect.

**Q.** With Oc1ccc2ccccc2c1 as the compound, how does the Potency read?
**A.** inactive

**Q.** Which Potency does the source give for C=C(C)C(=O)OCCC[Si](OC)(OC)OC here?
**A.** inactive

**Q.** Which Potency does the source give for CC1=CC[C@H]2C[C@@H]1C2(C)C here?
**A.** inactive

**Q.** For CC1(C)O[C@@H]2C[C@H]3[C@@H]4C[C@H](F)C5=CC(=O)CC[C@]5(C)[C@H]4[C@@H](O)C[C@]3(C)[C@]2(C(=O)CO)O1, which Potency is on record?
**A.** inactive

**Q.** Which Potency does the source give for COC(=O)Nc1nc2ccc(Sc3ccccc3)cc2[nH]1 here?
**A.** 285 nM (active) and 217 nM (active)

**Q.** Which Potency does the source give for CN(C)c1ccc(C(=N)c2ccc(N(C)C)cc2)cc1 here?
**A.** 2.4 µM (active) and 8.31 µM (active)

**Q.** For CCCCCCCCC, which Potency is on record?
**A.** inactive

**Q.** With CCC(C)C=O (stereo not given) as the compound, how does the Potency read?
**A.** inactive

**Q.** With NC(=O)/N=N/C(N)=O as the compound, how does the Potency read?
**A.** inactive

**Q.** Which Potency does the source give for C[C@@H]1O[C@@H](OC[C@H]2O[C@@H](Oc3c(-c4ccc(O)c(O)c4)oc4cc(O)cc(O)c4c3=O)[C@H](O)[C@@H](O)[C@@H]2O)[C@H](O)[C@H](O)[C@H]1O here?
**A.** inactive

**Q.** Which Potency does the source give for O=C1CCCCC1 here?
**A.** inactive

**Q.** With O=S(=O)(O)CCS as the compound, how does the Potency read?
**A.** inactive

**Q.** With Nc1nc2ncc(CNc3ccc(C(=O)N[C@@H](CCC(=O)O)C(=O)O)cc3)nc2c(=O)[nH]1 as the compound, how does the Potency read?
**A.** inactive

**Q.** With CCOC(=O)[C@H](CCc1ccccc1)N[C@@H](C)C(=O)N1Cc2ccccc2C[C@H]1C(=O)O as the compound, how does the Potency read?
**A.** inactive and 61.6 µM (active)

**Q.** For O=C1O[C@H](CO)[C@@H](O)[C@H](O)[C@H]1O, which Potency is on record?
**A.** inactive

**Q.** For CCCCOCCOCCOC(=O)CCCCC(=O)OCCOCCOCCCC, which Potency is on record?
**A.** inactive

**Q.** For CC(=O)CCc1ccccc1, which Potency is on record?
**A.** inactive

**Q.** With CCOC(=O)/C=C\C(=O)OCC as the compound, how does the Potency read?
**A.** inactive

**Q.** For Cc1ccc(N)c(S(=O)(=O)O)c1, which Potency is on record?
**A.** inactive

**Q.** With C=C1CC[C@H](O)CC1=C/C=C1\CCC[C@]2(C)[C@@H]([C@H](C)/C=C/[C@H](C)C(C)C)CC[C@@H]12 as the compound, how does the Potency read?
**A.** 12.1 µM (active) and 24.3 µM (active)

**Q.** With CC[Si](OC(C)=O)(OC(C)=O)OC(C)=O as the compound, how does the Potency read?
**A.** inactive

**Q.** For CCCCC(CC)COC(=O)CCCCCCCC(=O)OCC(CC)CCCC (stereo not given), which Potency is on record?
**A.** inactive

**Q.** Which Potency does the source give for Oc1ccc(OCc2ccccc2)cc1 here?
**A.** 2.85 µM (active) and 5.33 µM (active)

**Q.** For CC(=O)[C@@]1(O)CC[C@H]2[C@@H]3CCC4=CC(=O)CC[C@]4(C)[C@H]3CC[C@@]21C, which Potency is on record?
**A.** inactive and 17.2 µM (active)

**Q.** Which Potency does the source give for Cc1ccc(C)c(C)c1 here?
**A.** inactive

**Q.** Which Potency does the source give for CCc1ccccc1O here?
**A.** inactive

**Q.** With OCC1CCCO1 (stereo not given) as the compound, how does the Potency read?
**A.** inactive

**Q.** For OC1CCCC1, which Potency is on record?
**A.** inactive

**Q.** Which Potency does the source give for CCCCC(CC)COC(=O)/C=C\C(=O)OCC(CC)CCCC (stereo not given) here?
**A.** inactive

**Q.** With CC1=C(/C=C/C(C)=C/C=C/C(C)=C/CO)C(C)(C)CCC1 as the compound, how does the Potency read?
**A.** 55.1 µM (active) and 36.2 µM (active)

**Q.** Which Potency does the source give for Cc1cc(Cc2ccc(N)c(C)c2)ccc1N here?
**A.** 68.6 µM (active) and 54.5 µM (active)

**Q.** For CCCCCC/C=C/CCCCCCCC(=O)O, which Potency is on record?
**A.** inactive

**Q.** With O=C(c1ccc(O)cc1)c1ccc(O)cc1O as the compound, how does the Potency read?
**A.** inactive

**Q.** Which Potency does the source give for OCC#CCO here?
**A.** inactive and 54.5 µM (active)

**Q.** For CCCCCCCCCCCCN, which Potency is on record?
**A.** inactive and 21.7 µM (active)

**Q.** With CCOC(=O)C1OC1c1ccccc1 (stereo not given) as the compound, how does the Potency read?
**A.** inactive

**Q.** For COC(=O)c1ccc(C(=O)OC)cc1, which Potency is on record?
**A.** inactive

**Q.** Which Potency does the source give for S=c1nc[nH]c2nc[nH]c12 here?
**A.** 53.1 µM (active)

**Q.** For Cc1cc(O)cc(C)c1Cl, which Potency is on record?
**A.** inactive

**Q.** With O=[N+]([O-])C(CO)(CO)CO as the compound, how does the Potency read?
**A.** inactive
